Assay outcomes (PubChem)
Pf growth 96h – P. falciparum growth inhibition at 96 hour, primary screen for plastid delayed-death inhibitors; P. falciparum luciferase reporter growth, 96 h; Potency, µM (titrated, usually from 28.7 µM), most hits filed as inhibitors; 320,000 compounds, 6.9% hits; AID 504834
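Luminescence readout: decreased luciferase signal marks inhibited growth of reporter-expressing P. falciparum in infected red cells (2% hematocrit, 0.05% parasitemia final), exposed to compound two generations (96 h, 37 C, 5% CO2).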
RE007 growth inh – less growth of the S. pombe RE007 Vpr strain | S. pombe RE007 Vpr strain, BacTiter-Glo ATP luminescence, 24 h | Potency, µM (doses to about 92.2 µM), hits mostly inhibitors | 360,000 compounds, 0.21% hits; active = well fitted falling curve with a large enough effect; inconclusive = small, poorly fitted or top-dose-only effect; inactive = no such curve, though single readings can be large or run the other way; also: nearly all actives have a fitted effect of over 50% in size
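Fission yeast strain RE007, carrying one chromosomally integrated HIV-1 vpr copy, was seeded at OD 0.01 in PMG+AL medium with 23 nL pinned compound. After 24 h at 30 °C and 99% humidity, viability was read by BacTiter-Glo luminescence.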
Pf growth 48h – inhibits P. falciparum growth in the first generation, 48 h. AID 504832. P. falciparum luciferase growth in erythrocytes, 48 h. Potency, µM (series often up to 28.7 µM), actives largely listed as inhibitors. 310,000 compounds, 5.9% hits
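Luciferase-expressing P. falciparum in infected erythrocytes (2% hematocrit, 0.1% parasitemia final) in RPMI 1640/0.5% Albumax were exposed to compound for 48 hours at 37 C, 5% CO2; growth read as luminescence.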
NS1 function inh – blocks influenza NS1 protein function. Potency, µM (titrated, usually from 46.1 µM). 270,000 compounds, 0.4% hits; calls by dose curve; also: actives are rising curves; nearly all actives have a fitted effect of over 50% in size
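OD600 was taken as the measure of yeast growth restored by compound in an NS1-expressing S. cerevisiae strain. Cells had been washed out of glucose medium and diluted 1:100 into galactose -URA medium, pH 6.0.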
SARS PLpro yeast – SARS-CoV PLP inhibition in yeast. 330,000 compounds, 0.19% hits. S. cerevisiae expressing SARS-CoV PLpro, growth rescue. AID 485353. Potency, µM (doses to about 32.9 µM), actives largely listed as activators; calls by dose curve; also: nearly all actives have a fitted effect of over 55% in size
Each line names hits and unclear results; the compound was inactive in the other large screens. Most compounds without a hit are left out; they make up all but 9.5% or so of the library. Unless noted, calls follow the shape of the dose curve; as a rule, active = well fitted inhibition curve with a large enough effect; inconclusive = small, poorly fitted or top-dose-only effect, or another doubt; inactive = no such curve, though single readings can be large or run the other way.

CC1(C)Cc2c(ccc3ccccc23)/C(=C/C(=O)N2CCCCC2)N1	Pf growth 96h inconclusive, Pf growth 48h 10µM
CC(=O)Nc1ccc(S(=O)(=O)NCCC(=O)NCc2ccco2)cc1	none (no result: Pf growth 96h, Pf growth 48h, NS1 function inh, SARS PLpro yeast)
CC(=O)Nc1ccc2c(c1)C(C)(C)C(C)N2C (stereo not given)	Pf growth 96h 10µM
COc1cc([C@@H]2OC[C@@H]3[C@H]2CO[C@@H]3c2ccc3c(c2)OCO3)ccc1O	none (no result: Pf growth 96h, Pf growth 48h, NS1 function inh)
Cc1nn2c(=O)cc(CSCC(=O)Nc3ccccc3F)nc2s1	Pf growth 96h inconclusive
Cc1cc(NC(=O)COc2coc(CN3CCN(c4ccccc4)CC3)cc2=O)no1	Pf growth 96h inconclusive, Pf growth 48h inconclusive (no result: NS1 function inh)
COc1ccccc1N1CCN(C(=O)c2cc3cc(F)ccc3[nH]2)CC1	Pf growth 96h inconclusive, Pf growth 48h inconclusive
Cc1c(C(=O)OCC(C)C)[nH]c2c1C(=O)CC(c1ccco1)C2 (stereo not given)	Pf growth 48h 12µM
Cc1ccccc1-c1nnc(SCC(=O)N2CCCC2)o1	none
COc1ccc(Cc2nnc(NC(=O)Nc3ccccc3F)s2)cc1	none
O=C(NC1CCCCC1)c1cc(S(=O)(=O)N2CCCC2)ccc1Cl	none
CC1CN(C(=O)CSc2nc(N)c(NC(=O)c3ccc(C(F)(F)F)cc3)c(=O)[nH]2)CC(C)O1 (stereo not given)	none (no result: Pf growth 96h, Pf growth 48h, NS1 function inh, SARS PLpro yeast)
CCOc1ccc(C(C(=O)Nc2ccc(F)cc2)N(C(=O)Cn2nnc3ccccc32)C2CC2)cc1 (stereo not given)	Pf growth 96h 4.7µM, Pf growth 48h inconclusive, NS1 function inh inconclusive
OCCN1CCN(Cc2cc(Cl)c3cccnc3c2O)CC1	Pf growth 96h inconclusive, SARS PLpro yeast 18µM (no result: Pf growth 48h)
CC(C)Cn1nc(NC(=O)C(C)(C)C)c2cc3ccccc3nc21	Pf growth 96h inconclusive, Pf growth 48h 9.3µM
CCOC(=O)CNC(=O)C1CCN(S(=O)(=O)c2ccc(-c3nn[nH]n3)cc2)CC1	none
COc1cc(F)c(S(=O)(=O)N2CCOc3ccccc32)cc1OC	none (no result: Pf growth 48h)
Cc1nn(CCc2nn[nH]n2)c2nc(-c3ccc(C4CCCCC4)cc3)cc(C(F)(F)F)c12	Pf growth 96h inconclusive, Pf growth 48h 5.22µM (no result: NS1 function inh)
Cc1ccc(S(=O)(=O)N(C)CCCC(=O)N2CCN(c3ccccn3)CC2)cc1	Pf growth 48h 13µM, SARS PLpro yeast inconclusive (no result: Pf growth 96h)
COc1ccc(-c2[nH]ncc2CNCCn2cccn2)c(F)c1	Pf growth 96h 13µM
Cc1c(O)ccoc1=O	none
NS(=O)(=O)c1ccc(N/N=C/c2cn(-c3ccccc3)nc2-c2cccs2)cc1	Pf growth 96h 0.066µM, Pf growth 48h 0.19µM, NS1 function inh inconclusive
CC1CCCCN1C(=O)COC(=O)c1ccc(=O)n(Cc2ccccc2)n1 (stereo not given)	none (no result: NS1 function inh)
O=C(COn1nnc2ccc(S(=O)(=O)N3CCOCC3)cc21)Nc1c(F)c(F)c(F)c(F)c1F	none
CN(C)CCNC(=O)c1cc2c(s1)-c1ccc(Cl)cc1SC2	Pf growth 48h 2.6µM (no result: RE007 growth inh)
O=C(Nc1ccc(Cl)c(Cl)c1)Nc1nnc(CSc2ccccc2)s1	Pf growth 48h 4.65µM
CCN(CC)CC#CCOC(=O)[C@@](O)(c1ccccc1)C1CCCCC1	Pf growth 96h 12µM, Pf growth 48h inconclusive (no result: RE007 growth inh, NS1 function inh, SARS PLpro yeast)
CC(=NNC(=S)N1CCN(c2ccccn2)CC1)c1nccs1	RE007 growth inh 35µM (no result: Pf growth 96h, Pf growth 48h, NS1 function inh, SARS PLpro yeast)
COc1cccc(CNC(=O)CCCc2nnc3n(C)c(=O)c4sccc4n23)c1	Pf growth 48h inconclusive
Nc1nnnn1/N=C/c1ccc(O)cc1	Pf growth 96h 2.1µM (no result: Pf growth 48h)
Cc1ccc(OCCOC(=O)c2cccc(S(=O)(=O)N3CC(C)OC(C)C3)c2)cc1 (stereo not given)	Pf growth 96h inconclusive, Pf growth 48h 13.1µM (no result: NS1 function inh)
Cc1ccc(S(=O)(=O)O[C@@H]2[C@H]([C@@H]3COC(C)(C)O3)O[C@H]3OC(C)(C)O[C@@H]32)cc1	none (no result: Pf growth 96h, RE007 growth inh, Pf growth 48h, SARS PLpro yeast)
